From PubChem BioAssay come the findings set out here.

Values without a mark were called inactive. For some of these results: Results with a measured potency or affinity are listed apart. Active and inactive are the calls of the source. Unless noted, the rule behind the calls is not given here.

A short description of assay [1]: antimalarial activity against Dd2 strain (AID 2302;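 active = growth inhibition above 50% at the single 2 µM test dose, taken to imply half-maximal potency below 2 µM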;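 note: 0% = DMSO untreated growth and 100% = chloroquine plus artemisinin killed control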). As to conditions: P. falciparum Dd2 in RBCs, LDH growth readout, 72 h; at 2 µM; active compounds read high.
Assay [2] is described as follows: HepG2 cytotoxicity, primary screen, cytotoxicity control for P. falciparum antimalarial project, cell-based, ATP luminescence (AID 2303;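 active = inhibition above 50%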;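 note: 0% = DMSO wells and 100% = digitonin-killed cells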). As to conditions: HepG2 viability, 24-48 h, at 10 µM, active compounds read high.
Assay [3] addresses L-lactate dehydrogenase (Plasmodium falciparum (isolate CDC / Honduras)) (UniProt Q27743). Kind of assay: PfLDH activity inhibition – cell lysate, 3D7 strain, counter-screen for P. falciparum growth inhibition project (AID 2304).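 Note: 0% = vehicle and 100% = reference inhibitor.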 The conditions noted are these: P. falciparum 3D7 crude extract, LDH APAD/NBT absorbance; at 2 µM; active compounds read high. A general note: Counterscreens check selectivity or assay interference.

Assay [4] can be described thus: inhibition of 3D7 malaria parasite growth – strain 3D7 (AID 2306).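 Note: 0% = DMSO wells and 100% = chloroquine plus artemisinin control wells.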 As to conditions: P. falciparum 3D7 erythrocytic growth, LDH absorbance, 72 h; at 2 µM; active compounds read high.
In assay [5] the target is Calcium-dependent protein kinase 1 (Plasmodium falciparum (isolate 3D7)) (UniProt P62344). Nature of the assay: PfCDPK1 kinase inhibitors, biochemical, TCAMS library (AID 1159585; cut-off not given, nearly all actives have IC50 up to about 0.98 µM;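 note: inhibitors leave more ATP so luminescence rises with inhibition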). The conditions noted are these: recombinant PfCDPK1, Kinase-Glo ATP depletion luminescence. Background: Kinase-Glo reads ATP consumption through a luciferase reaction.
Assay [6] has as its target Plasmodium falciparum protein kinase 6 (PK6, PF3D7_1337100) (UniProt Q8IDW1). Kind of assay: PfPK6 kinase inhibitors, biochemical, TCAMS library (AID 1159586). The conditions noted are these: recombinant PfPK6, Kinase-Glo ATP depletion luminescence.
Assay [7] deals with Protein kinase 7 (PK7), Plasmodium falciparum 3D7 (PF3D7_0213400) (UniProt Q7YTF7). Kind of assay: inhibition of Plasmodium PK7 catalytic activity – biochemical, TCAMS antimalarial set, Kinase-Glo luminescence (AID 1159587). As to conditions: recombinant PfPK7, Kinase-Glo ATP depletion luminescence.
Assay [8] addresses Calcium-dependent protein kinase 4 (Plasmodium falciparum (isolate 3D7)) (UniProt Q8IBS5). Nature of the assay: PfCDPK4 kinase inhibitors, biochemical, TCAMS library (AID 1159588; cut-off not given, nearly all actives have IC50 up to about 0.91 µM). The conditions noted are these: recombinant PfCDPK4, Kinase-Glo ATP depletion luminescence.

Sequence of L-lactate dehydrogenase (Plasmodium falciparum (isolate CDC / Honduras)) (Q27743 whole entry, looked up): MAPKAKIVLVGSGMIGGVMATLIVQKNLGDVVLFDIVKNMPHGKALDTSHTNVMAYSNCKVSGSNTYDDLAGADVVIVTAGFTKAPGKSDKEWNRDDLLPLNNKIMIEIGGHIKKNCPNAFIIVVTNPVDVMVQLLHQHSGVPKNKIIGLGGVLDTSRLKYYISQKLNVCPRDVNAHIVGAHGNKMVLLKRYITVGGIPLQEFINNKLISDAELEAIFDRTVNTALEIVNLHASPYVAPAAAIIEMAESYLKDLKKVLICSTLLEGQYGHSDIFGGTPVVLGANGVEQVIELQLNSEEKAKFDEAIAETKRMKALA
Sequence of Protein kinase 7 (PK7), Plasmodium falciparum 3D7 (PF3D7_0213400) (Q7YTF7 1-343): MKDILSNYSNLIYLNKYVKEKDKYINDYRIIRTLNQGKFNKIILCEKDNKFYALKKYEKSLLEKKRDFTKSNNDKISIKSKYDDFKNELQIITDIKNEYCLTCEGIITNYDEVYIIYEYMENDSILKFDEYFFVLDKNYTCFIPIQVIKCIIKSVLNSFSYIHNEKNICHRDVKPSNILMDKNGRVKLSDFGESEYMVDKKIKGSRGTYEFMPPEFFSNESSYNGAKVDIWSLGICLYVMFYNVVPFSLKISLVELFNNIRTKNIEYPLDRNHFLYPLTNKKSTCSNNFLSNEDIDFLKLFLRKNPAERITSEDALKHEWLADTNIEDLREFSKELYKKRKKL
Sequence of Calcium-dependent protein kinase 1 (Plasmodium falciparum (isolate 3D7)) (P62344 whole entry, looked up): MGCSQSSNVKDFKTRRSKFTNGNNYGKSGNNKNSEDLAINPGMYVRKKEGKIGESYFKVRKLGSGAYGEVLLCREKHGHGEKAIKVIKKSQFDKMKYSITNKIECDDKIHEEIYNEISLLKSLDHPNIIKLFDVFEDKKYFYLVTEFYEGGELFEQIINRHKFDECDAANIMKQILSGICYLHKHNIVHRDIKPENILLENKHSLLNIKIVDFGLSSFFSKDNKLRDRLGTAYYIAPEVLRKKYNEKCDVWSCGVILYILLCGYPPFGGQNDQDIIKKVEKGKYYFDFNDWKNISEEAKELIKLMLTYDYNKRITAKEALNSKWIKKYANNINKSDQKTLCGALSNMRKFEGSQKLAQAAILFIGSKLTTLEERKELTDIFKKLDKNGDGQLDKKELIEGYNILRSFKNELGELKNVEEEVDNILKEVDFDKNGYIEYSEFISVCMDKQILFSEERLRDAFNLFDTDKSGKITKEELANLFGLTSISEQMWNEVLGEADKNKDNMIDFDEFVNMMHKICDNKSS
Sequence of Plasmodium falciparum protein kinase 6 (PK6, PF3D7_1337100) (Q8IDW1 1-305): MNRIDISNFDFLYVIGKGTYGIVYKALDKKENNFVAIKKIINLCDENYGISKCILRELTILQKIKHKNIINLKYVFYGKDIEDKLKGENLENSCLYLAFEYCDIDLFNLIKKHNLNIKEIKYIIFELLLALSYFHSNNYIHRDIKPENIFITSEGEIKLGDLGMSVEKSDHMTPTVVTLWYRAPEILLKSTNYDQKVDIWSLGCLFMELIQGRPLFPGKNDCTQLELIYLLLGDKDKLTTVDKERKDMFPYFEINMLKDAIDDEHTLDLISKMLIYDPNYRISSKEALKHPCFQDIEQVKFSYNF
Sequence of Calcium-dependent protein kinase 4 (Plasmodium falciparum (isolate 3D7)) (Q8IBS5 whole entry, looked up): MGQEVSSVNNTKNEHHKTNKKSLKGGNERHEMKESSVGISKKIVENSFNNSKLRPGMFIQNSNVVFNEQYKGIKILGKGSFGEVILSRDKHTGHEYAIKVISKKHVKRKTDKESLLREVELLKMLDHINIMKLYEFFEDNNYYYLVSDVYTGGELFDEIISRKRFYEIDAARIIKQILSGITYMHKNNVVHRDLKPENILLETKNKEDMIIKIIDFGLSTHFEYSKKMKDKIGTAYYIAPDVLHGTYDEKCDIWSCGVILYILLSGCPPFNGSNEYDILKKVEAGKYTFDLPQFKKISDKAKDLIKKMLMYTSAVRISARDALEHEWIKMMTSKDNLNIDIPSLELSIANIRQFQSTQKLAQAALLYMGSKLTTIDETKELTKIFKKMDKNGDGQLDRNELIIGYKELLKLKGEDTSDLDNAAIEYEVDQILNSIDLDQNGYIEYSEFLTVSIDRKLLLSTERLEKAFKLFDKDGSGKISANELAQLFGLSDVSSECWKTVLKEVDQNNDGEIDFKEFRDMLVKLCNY

For the molecule `COc1ccc(C)c(Nc2ccnc(Nc3ccc(-c4cnc[nH]4)cc3)n2)c1`, the growth inhibition in assay [1] was 6%; in assay [4] it was 97% (active). In addition, the inhibition (usually the relative decrease from the control value, in per cent) in assay [2] was 40%; in assay [3], -1%. Moreover, the result in assay [5], in assay [6], in assay [7] and in assay [8] was inactive.

On to `COC(=O)c1cc(OC2CCOC2=O)cc2c1OC(C)(C)O2` (stereo not given), for which the values for the growth inhibition in assay [1] and in assay [4] were -1% and 97% (active), respectively. The results for the inhibition in assay [2] and in assay [3] were 6% and 2%, respectively. The result in assay [5], in assay [6], in assay [7] and in assay [8] was inactive.

Consider `Cc1cc(Br)cnc1CCCCN=C1NC(=O)CN1C`, for which the growth inhibition in assay [1] is 26%; in assay [4], 95% (active). Also, the inhibition in assay [2] was 63% (active); in assay [3], 2%. The outcome in assay [5], in assay [6], in assay [7] and in assay [8] was inactive.

Take `Cc1ccc(NC(=O)c2ccc(CN3CCCN(CC4CCCCC4)CC3)cc2)cc1F`: the values for the growth inhibition in assay [1] and in assay [4] were 61% (active) and 92% (active), respectively. The results for the inhibition in assay [2] and in assay [3] were 51% (active) and -2%, respectively. For the same molecule, the outcome in assay [5], in assay [6], in assay [7] and in assay [8] was inactive.

In the case of `CN1CCCN(Cc2ccc(-c3ccc(NC(=O)c4ccc(C#N)cc4)cc3)cc2)CC1`, the growth inhibition in assay [1] was 28%; in assay [4], 91% (active). The inhibition in assay [2] is 30%; in assay [3] it was 4%. For the same molecule, the outcome in assay [5], in assay [6], in assay [7] and in assay [8] was inactive.

For the molecule `COc1cc2nc(N3CC(C)N(C(=O)Cc4ccc(-c5ccccc5)cc4)C(C)C3)nc(N)c2cc1OC` (stereo not given), the figures for the growth inhibition in assay [1] and in assay [4] were 12% and 100% (active), respectively. Further, the inhibition in assay [2] is 26%; in assay [3] it was -5%. In addition, the outcome in assay [5], in assay [6], in assay [7] and in assay [8] was inactive.

For `CCCCNC(=O)[C@H](CC1CCCCC1)NC(=O)c1ccc(O)c(-c2ccc(Cl)c(Cl)c2)c1`, the figures for the growth inhibition in assay [1] and in assay [4] were 99% (active) and 98% (active), respectively. For the same molecule, the inhibition in assay [2] was -9%; in assay [3], -1%. Also, the outcome in assay [5], in assay [6], in assay [7] and in assay [8] was inactive.

`CCOC(=O)CCCCOc1c(OC)cc(Cc2cnc(N)nc2N)cc1OC`: the growth inhibition in assay [1] is 0%; in assay [4], 95% (active). Besides, the inhibition was -8% in assay [2] and 5% in assay [3]. For the same molecule, the outcome in assay [5], in assay [6], in assay [7] and in assay [8] was inactive.

For `Cc1ccc(NC(=O)NC2CCN(c3ccnc4ccccc34)CC2)cc1`, the results for the growth inhibition in assay [1] and in assay [4] were 52% (active) and 97% (active), respectively. Also, the inhibition was 21% in assay [2] and -6% in assay [3]. Moreover, the outcome in assay [5], in assay [6], in assay [7] and in assay [8] was inactive.

As for `CCN(CC)C(=NCCCCCCN=C(NC(N)=NCc1ccc(Cl)cc1)N(CC)CC)NC(N)=NCc1ccc(Cl)cc1`, the growth inhibition in assay [1] and in assay [4] was 100% (active) in each case. The inhibition in assay [2] was 18%; in assay [3], -3%. In addition, the result in assay [5], in assay [6], in assay [7] and in assay [8] was inactive.

In the case of `CCC(ON1C(N)=NC(N)=NC1(C)C)c1ccccc1` (stereo not given), the growth inhibition in assay [1] was -5%; in assay [4] it was 96% (active). Also, the values for the inhibition in assay [2] and in assay [3] were 61% (active) and -4%, respectively. Further, the result in assay [5], in assay [6], in assay [7] and in assay [8] was inactive.

Regarding `CCOc1ccc(C2CCN(CCCCNC(=O)c3ccc(NC(=O)c4ccc(Cl)cc4)cc3)CC2)c(CC)c1`, the growth inhibition in assay [1] is 64% (active); in assay [4], 100% (active). Besides, the values for the inhibition in assay [2] and in assay [3] were 44% and -4%, respectively. Also, the outcome in assay [5], in assay [6], in assay [7] and in assay [8] was inactive.

In the case of `Cc1cc(=O)c2cc(Oc3ccc(OC(F)(F)F)cc3)ccc2[nH]1`, the growth inhibition in assay [1] is 71% (active); in assay [4] it was 86% (active). The inhibition is 20% in assay [2] and -2% in assay [3]. Moreover, the outcome in assay [5], in assay [6], in assay [7] and in assay [8] was inactive.

`CN(CCCCCNC(=O)/C=C/c1ccc(Cl)c(Cl)c1)CCc1c[nH]c2ccccc12`: the growth inhibition is 18% in assay [1] and 91% (active) in assay [4]. The inhibition is 40% in assay [2] and 2% in assay [3]. For the same molecule, the outcome in assay [5], in assay [6], in assay [7] and in assay [8] was inactive.

On to `Cc1cccc(Cn2c(C(N)=O)nn(-c3ccc([N+](=O)[O-])cc3C#N)c2=S)c1`, for which the growth inhibition in assay [1] was 48%; in assay [4] it was 101% (active). The inhibition is 1% in assay [2] and 2% in assay [3]. Moreover, the result in assay [5], in assay [6], in assay [7] and in assay [8] was inactive.

For the molecule `COc1ccc(Cl)cc1N1CCN(CCCNC(=O)c2ccc(-c3nc4cc(Cl)c(F)cc4[nH]3)c(F)c2)CC1`, the growth inhibition in assay [1] is 91% (active); in assay [4], 101% (active). Moreover, the inhibition was 21% in assay [2] and 5% in assay [3]. In addition, the result in assay [5], in assay [6], in assay [7] and in assay [8] was inactive.

Turning to `O=C(/C=C/c1ccc(Cl)c(Cl)c1)NCCCCCN1CCCN(C(=O)Nc2ccc(F)c(Cl)c2)CC1`, the figures for the growth inhibition in assay [1] and in assay [4] were 0% and 95% (active), respectively. The inhibition in assay [2] was 31%; in assay [3] it was 1%. Besides, the result in assay [5], in assay [6], in assay [7] and in assay [8] was inactive.

With `CN1CCN(CC(=O)Nc2cccc(-c3ccc(-c4nc5ccc(F)cc5[nH]4)s3)c2)CC1`, the growth inhibition in assay [1] is 94% (active); in assay [4], 101% (active). Moreover, the inhibition in assay [2] was 71% (active); in assay [3] it was -4%. Besides, the outcome in assay [5], in assay [6], in assay [7] and in assay [8] was inactive.

For `N#Cc1ccc(N(CCOC(=O)c2ccccc2)Cc2ccccc2C(F)(F)F)cc1C(F)(F)F`, the growth inhibition is 67% (active) in assay [1] and 92% (active) in assay [4]. In addition, the inhibition was 6% in assay [2] and -1% in assay [3]. The result in assay [5], in assay [6], in assay [7] and in assay [8] was inactive.

Consider `COc1ccc(NC(=O)NC2CCN(c3ccnc4cc(Cl)ccc34)C2)cc1` (stereo not given), for which the figures for the growth inhibition in assay [1] and in assay [4] were 69% (active) and 101% (active), respectively. The inhibition in assay [2] is 10%; in assay [3] it was -2%. The result in assay [5], in assay [6], in assay [7] and in assay [8] was inactive.
